In PubChem BioAssay AID463173 (ICCB-Longwood Screening Facility, Harvard Medical School, 2010):
The whole screen tested about 52,000 compounds, of which about 4,300 (8.3%) were called active. The sample holds actives, similar compounds and a random draw of the others, so the mix is not that of the screen. A number with no mark means an inactive call. Cut-off read from the data, not from the text of the source: active = survival mostly below about 52% (no sharp cut-off); inactive = mostly above about 56%.

system: DeltatarO mutant; test: S. aureus survival, RN4220 and DeltatarO strains – OD600, teichoic acid synthesis inhibitors, primary screen (AID 463173); details: S. aureus RN4220 wild type/DeltatarO growth, OD600, 18 h, active compounds read low, screened at 18.75 µg/mL (by protocol)

Row | SMILES | survival
1 | CC(=O)c1ccc(N2CCN(C(=O)NCc3noc4ccc(C)cc34)CC2)cc1 | 45%
2 | CN(C)c1ccc(C(=O)NC2CCSC2=O)cc1 (stereo unspecified) | 66%
3 | COc1ccccc1/C=C/c1nc2ccccc2n1C(C)C | 8% (active)
4 | CC(C)(C)n1cnc2cc(N=Cc3ccccc3O)ccc21 | 81%
5 | CN1CCN(C(=O)C2CCN(S(C)(=O)=O)CC2)CC1 | 83%
6 | O=C(Nc1ccc(Cl)cc1-c1nc2ccccc2s1)c1ccco1 | 74%
7 | COc1ccc(Br)cc1Cn1nnc(C(=O)Nc2ccc(C)cc2C)c1N | 48%
8 | CC(=O)N1c2ccc(S(=O)(=O)N3CCCCCC3)cc2CC1C(=O)NCc1cccc(F)c1 (stereo unspecified) | 65%
9 | CN(C)C(=O)c1ccc2c(c1)N(CC(=O)NCc1ccc(F)cc1)C(=O)C1CCCCN21 (stereo unspecified) | 74%
10 | Cc1ccc(Cn2c(=O)n(CCCCC(=O)NCc3ccccc3Cl)c(=O)c3ccccc32)cc1 | 102%
11 | CCCN(CCC)CCNC(=O)c1sc2nc3n(c(=O)c2c1C)CCCCC3 | 62% (active)
12 | O=C(Cn1c(=O)n(CCCS(=O)(=O)C2CCCCC2)c(=O)c2ccccc21)Nc1ccccc1C(F)(F)F | 91%
13 | CCOc1ccc(N2CC(c3nc4ccccc4n3Cc3ccccc3F)CC2=O)cc1 (stereo unspecified) | 103%
14 | CCc1ccc(CNC(=O)c2cc3cc(S(=O)(=O)N4CCCCC4)ccc3n2C)cc1 | 60%
15 | Cc1ccc(C(=O)Nc2nnc(S(=O)(=O)N(C)Cc3ccco3)s2)cc1 | 39% (active)
16 | O=C(NCCc1ccccc1)c1ccc2c(c1)N(Cc1ccc(F)cc1)C(=O)c1ccccc1S2 | 99%
17 | CCC(CC)c1nn2c(=O)cc(COc3ccc(NC(=O)c4ccccc4Cl)cc3)nc2s1 | 94%
18 | COc1ccc(-n2nnc(-c3nsc(NC(=O)c4ccc(C)c(C)c4)n3)c2C)cc1Cl | 126%
19 | COc1ccccc1-c1nnc(C2CCN(S(=O)(=O)c3ccccc3)CC2)o1 | 84%
20 | Cc1cc2oc3c(c(=O)c2cc1C)C1(C(=O)N(C)c2ccccc21)N(CCO)C3=O (stereo unspecified) | 55%
21 | CN1/C(=C\C(=O)Nc2cccnc2)c2ccccc2CC1(C)C | 65%
22 | Cc1ccc(CNC(=O)c2sc3nc4n(c(=O)c3c2C)CCCC4)cc1 | 80%

Row | SMILES | survival
23 | CCN(CC)c1cc(C)c2cc(NC(=O)c3ccccc3Cl)ccc2n1 | 55%
24 | COc1ccccc1-c1nc2c(c(SCc3ccc(F)cc3Cl)n1)Cc1c(CO)cnc(C)c1O2 | 69%
25 | Cc1nc2ccccc2c(=O)n1CC(C)C | 64%
26 | CCC(=O)N1CCc2cc(Br)cc(S(=O)(=O)N3CCCC(C(=O)NCc4ccccc4)C3)c21 (stereo unspecified) | 107%
27 | O=C(NCc1ccccc1Cl)c1ccc2c(c1)N(Cc1ccccc1)C(=O)CS2 | 101%
28 | COC(=O)c1c(Oc2ccc(OC)cc2)nnc(-c2ccccc2)c1-c1ccccc1 | 101%
29 | O=S(=O)(c1ccc(Cl)cc1)c1nc(-c2ccco2)oc1SCc1ccccc1F | 62%
30 | Cc1cc(C)n(-c2nc(C)c(C)c(=O)n2CC(=O)Nc2ccc([N+](=O)[O-])cc2)n1 | 77%
31 | Cc1cc(C)c(S(=O)(=O)N2CCC(N3CCN(Cc4ccccc4)C(=O)C3=O)CC2)c(C)c1 | 68%
32 | Cc1ccc2nc(CSc3nnc(NC(=O)CC(C)C)s3)cc(=O)n2c1 | 76%
33 | CC(C)c1ccc(/C=C(\C#N)c2nc(-c3ccc(O)cc3)cs2)cc1 | -1% (active)
34 | CN(CCCNC(=O)Cn1ncc2c([nH]c3ccccc32)c1=O)Cc1ccccc1 | 100%
35 | COc1ccc(-n2ccn(CC(=O)Nc3ccccc3C(F)(F)F)c(=O)c2=O)cc1OC | 80%
36 | Cc1cc(C)n(C(=O)CNC(=O)Cc2ccccc2)n1 | 89%
37 | O=C(c1ccccc1)C(Nc1ccccn1)c1ccccc1 (stereo unspecified) | 99%
38 | Cn1cc(CN(C(=O)Nc2ccccc2)C2CCCCC2)c2ccccc21 | -14% (active)
39 | Cc1cccc2nc(-c3cccc(NS(=O)(=O)c4ccccc4)c3)cn12 | 35% (active)
40 | Cc1cccc(CSc2ncc(Cl)c(C(=O)Nc3nc4ccc(F)cc4s3)n2)c1 | 33% (active)
41 | CCC1CCCCN1C(=O)CSc1nc2c([nH]c3ccccc32)c(=O)n1-c1ccc(OC)cc1 (stereo unspecified) | 25% (active)
42 | Cc1c(CCNS(=O)(=O)c2ccccc2)sc2nc(-c3ccc(Cl)cc3)nn12 | 6% (active)
43 | Cc1ccc2nc(NS(=O)(=O)c3ccc(Cl)cc3)c(Nc3ccc(C(=O)O)cc3)nc2c1 | 109%
44 | CCNS(=O)(=O)c1ccc(NC(=O)CSc2nc(-c3ccco3)cc(C(F)(F)F)n2)cc1 | 36% (active)

Row | SMILES | survival
45 | O=C(Cc1ccccc1)N=Nc1c(O)[nH]c2ccccc12 | 91%
46 | Cn1cnc(S(=O)(=O)N2CCCC(C(=O)Nc3ccc(OC(F)(F)F)cc3)C2)c1 (stereo unspecified) | 25% (active)
47 | Cc1ccc(Nc2nc3nonc3n3cnnc23)cc1Cl | 70%
48 | COCCn1c(SCC(=O)c2c[nH]c3ccccc23)nc2cc(C(=O)NC(C)C)ccc2c1=O | 55%
49 | COc1ccc2oc(=O)c(C(=O)NCCc3c(C)[nH]c4ccc(Br)cc34)cc2c1 | 45%
50 | CCCCn1c(NCc2cc(Br)ccc2O)nc2ccccc21 | 42% (active)
51 | CC1=C(C(=O)Nc2cccnc2)C(c2ccccc2)n2nc(SCc3ccccc3)nc2N1 (stereo unspecified) | 74%
52 | COc1cc(Nc2nc(SCc3ccccc3F)nc3ccccc23)cc(OC)c1 | 118%
53 | CCc1ccc(CNC(=O)C2CCN(C(=O)c3ccc(-n4c(C)cc5ccccc54)s3)CC2)cc1 | 70%
54 | CCN(CC)CCCNC(=O)c1ccc2c(c1)sc1nc(-c3ccc(C)cc3)cn12 | 24% (active)
55 | O=C(Cn1cnc2c(nc3n2CCCCC3)c1=O)Nc1cccc(C(F)(F)F)c1 | 83%
56 | CCNC(=O)c1c(NC(=O)Cc2coc3ccc(CC)cc23)sc2c1CCCC2 | 79%
57 | COc1cc(N2C(=O)CSC23C(=O)N(C)c2ccccc23)cc(OC)c1OC (stereo unspecified) | 66%
58 | N/C(=N/OC(=O)c1ccccc1)c1ccccn1 | 87%
59 | O=C(NCc1ccccc1Cl)c1ccc2nc(Cc3ccccc3)oc2c1 | 60%
60 | CCOC(=O)c1c(C)oc2nc(C)nc(NCC3CCN(Cc4cccc(Cl)c4)CC3)c12 | 62%
61 | CCc1nnc(NC(=O)c2nc(S(C)(=O)=O)ncc2Cl)s1 | 66%
62 | Cc1ccc(S(=O)(=O)Cc2nc(-c3ccc(C(=O)NCCCOC(C)C)cc3)oc2C)cc1 | 72%
63 | Nc1ccc2nc(-c3ccc(O)cc3)sc2c1 | 120%
64 | Cc1ccccc1-c1noc(-c2ccc(NCc3cccnc3)c([N+](=O)[O-])c2)n1 | 98%
65 | COc1ccc(Cl)cc1NC(=O)C(C)n1nnc2sc3c(c2c1=O)CCCC3 (stereo unspecified) | 78%
66 | CC(C)c1cccc(C(C)C)c1NS(=O)(=O)c1cccs1 | 41% (active)
